Screening data from PubChem BioAssay.
RAD54 branch – inhibitors of human RAD54 branch migration, primary screen, biochemical, fluorescence, single point. AID 602329, 2012. actives 0.14% (n = 360,000). inhibition, % at 10.4 µM. RAD54 Holliday junction branch migration, FAM/BHQ fluorescence;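 active means mean normalized replicate activity at least 40 and at least half of replicates scoring 40 or more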;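 further: inhibitors cause a drop in the FAM fluorescence signal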
Target sequence (Q92698 whole entry, looked up): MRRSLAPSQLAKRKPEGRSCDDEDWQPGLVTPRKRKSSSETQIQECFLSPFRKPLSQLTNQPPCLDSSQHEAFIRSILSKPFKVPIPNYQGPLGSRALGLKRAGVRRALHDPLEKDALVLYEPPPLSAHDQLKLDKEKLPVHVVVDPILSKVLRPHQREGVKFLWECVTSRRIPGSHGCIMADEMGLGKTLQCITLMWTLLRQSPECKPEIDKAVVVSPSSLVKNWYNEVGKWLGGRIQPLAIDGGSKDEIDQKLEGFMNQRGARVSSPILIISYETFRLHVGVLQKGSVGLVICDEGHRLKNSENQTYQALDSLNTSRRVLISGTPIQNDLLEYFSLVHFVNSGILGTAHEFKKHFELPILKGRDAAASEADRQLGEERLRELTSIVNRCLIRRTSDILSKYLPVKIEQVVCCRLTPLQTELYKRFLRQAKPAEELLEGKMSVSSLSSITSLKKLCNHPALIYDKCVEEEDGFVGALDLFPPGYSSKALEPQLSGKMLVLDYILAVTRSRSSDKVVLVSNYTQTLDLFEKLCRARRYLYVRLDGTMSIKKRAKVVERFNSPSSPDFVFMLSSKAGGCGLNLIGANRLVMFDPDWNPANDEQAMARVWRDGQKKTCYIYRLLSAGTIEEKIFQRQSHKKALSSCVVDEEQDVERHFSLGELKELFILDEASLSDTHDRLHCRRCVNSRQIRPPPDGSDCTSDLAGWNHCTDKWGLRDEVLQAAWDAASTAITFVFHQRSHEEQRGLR
PREPL inhibitor – PREPL enzyme inhibitors, primary screen, biochemical, fluorescence polarization; recombinant PREPL, fluorescence polarization activity-based probe; inhibition, % at 5.96 µM; actives 0.68% (n = 320,000)
UBC13 polyUb – UBC13 polyubiquitin chain formation inhibitors, primary screen, biochemical, TR-FRET, uHTS. Ubiquitin-conjugating enzyme E2 N (Homo sapiens), P61088. actives 0.47% (n = 330,000). inhibition, % at 20 µM; in the data active means inhibition above about 45%, passing the limit was not always enough
beta cell repl – inducers of MIN6 beta-cell proliferation, primary screen, ATP luminescence, uHTS | MIN6 cells proliferation, ATPlite luminescence, 48 h; cells starved in 0.2% serum; 100% = growth in 10% serum | AID 2380, 2010 | actives 0.29% (n = 330,000) | proliferation, % at 10 µM;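 active means compounds whose signal lies at least 3.5 SD above the mean of all wells on their plate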
FID counter – compounds displacing fluorescent DNA intercalator, primary screen, artefact control for HCV NS3 helicase inhibitor project, biochemical, FID fluorescence. DNA fluorescent intercalator displacement. inhibition, % at 7.9 µM. AID 1845, 2009. actives 0.17% (n = 290,000); in the data active means inhibition above about 37%;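 further: higher means more ethidium bromide displaced from hairpin DNA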
RAD52 anneal inh – RAD52 DNA annealing inhibitors, primary screen, biochemical, FRET, single point, set 2; DNA repair protein RAD52 homolog (Homo sapiens), P43351; recombinant RAD52 DNA annealing, FRET fluorescence; inhibition, % at 18.7 µM; AID 651710, 2012; actives 0.46% (n = 360,000);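 active means every replicate showing at least 50% inhibition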
PREPL confirm – human PREPL enzyme inhibitors, confirmation, biochemical, fluorescence polarization | actives 67% (n = 2,000) | inhibition, % at 5.96 µM | shares compounds with PREPL inhibitor | recombinant PREPL, fluorescence polarization activity probe
A number is an active result. Most compounds without a hit are left out; they make up all but 1.3% or so of the library. Unless noted, no stated cut-off is given here; in the data, active means inhibition above about 43%; inactive means the rest.

For COc1ccc2[nH]c(C)c(C(=O)CN3CCN(C/C=C/c4ccccc4)CC3)c2c1 the results were RAD54 branch inactive, PREPL inhibitor 44, UBC13 polyUb inactive, beta cell repl inactive, FID counter 39 and PREPL confirm inactive.
`CCCn1c(SCC(=O)N(C)C2CCS(=O)(=O)C2)nc2sc3c(c2c1=O)CCC3` (stereo not given) gave PREPL inhibitor inactive, UBC13 polyUb inactive, beta cell repl inactive and RAD52 anneal inh inactive.
Screening C/C(=N\Nc1nc2ccccc2[nH]1)c1cc2ccccc2o1 returned PREPL inhibitor 76, UBC13 polyUb inactive, beta cell repl inactive, FID counter inactive and PREPL confirm 72.
For COc1ccccc1-c1cnc2c(c1)C(=O)N([C@H](C)CO)C[C@@H](C)[C@H](CN(C)C(=O)CC1CC1)O2 the results were RAD54 branch inactive and RAD52 anneal inh inactive.
For COc1ccc(-c2cn[nH]c2-c2ccc(OCc3ccccc3)cc2O)cc1OC the results were RAD54 branch inactive, PREPL inhibitor 49.4, UBC13 polyUb inactive, beta cell repl inactive, FID counter inactive, RAD52 anneal inh inactive and PREPL confirm inactive.
For COC(=O)c1[nH]c2ccc(C)cc2c1NC(=O)CN1CCCc2ccccc21 the results were PREPL inhibitor 49, UBC13 polyUb inactive, beta cell repl inactive, FID counter inactive and PREPL confirm 48.
`CCOC(=O)/C(C#N)=C\c1ccc(N2CCN(C/C=C/c3ccccc3)CC2)cc1` gave PREPL inhibitor 51, UBC13 polyUb inactive, beta cell repl inactive, FID counter inactive, RAD52 anneal inh inactive and PREPL confirm 46.
`Cc1c(C#N)c(N=CN(C)C)c(C(=O)c2ccc(Br)cc2)n1-c1ccc(Cl)cc1` gave RAD54 branch inactive, PREPL inhibitor 48, UBC13 polyUb inactive, beta cell repl inactive, FID counter inactive and PREPL confirm 53.
For O=C(O)CC1NC(=S)N(c2ccccc2)C1=O (stereo not given) the results were RAD54 branch inactive, PREPL inhibitor inactive, UBC13 polyUb inactive, beta cell repl inactive and FID counter inactive.
Screening Cc1ccc(-c2csc(=Nc3cccnc3)n2CCCn2ccnc2)cc1C returned PREPL inhibitor 47, UBC13 polyUb inactive, beta cell repl inactive, FID counter inactive, RAD52 anneal inh inactive and PREPL confirm 57.
CCCCN1C(=N)N([C@@H](C)CN2CCC[C@H]2CN2C(N)=NC[C@@H]2Cc2ccccc2)C[C@H]1Cc1ccccc1 was read as RAD54 branch inactive, PREPL inhibitor 53.6, UBC13 polyUb inactive, beta cell repl inactive, RAD52 anneal inh inactive and PREPL confirm 44.0.
For C[C@H](CO)N1C[C@H](C)[C@H](CN(C)C(=O)Nc2ccc(C(F)(F)F)cc2)Oc2c(NS(=O)(=O)c3ccc(Cl)cc3)cccc2C1=O the results were RAD54 branch inactive and RAD52 anneal inh inactive.
Cc1cc(O)ccc1N=Cc1c(C(F)(F)F)[nH][nH]c1=O was read as PREPL inhibitor 70, UBC13 polyUb inactive, beta cell repl inactive, FID counter inactive, RAD52 anneal inh inactive and PREPL confirm inactive.
`Cc1ccc(C23CC4CC(CC(NC(=O)NCCN(C)C)(C4)C2)C3)cc1` gave RAD54 branch inactive, PREPL inhibitor inactive, UBC13 polyUb inactive, beta cell repl inactive and FID counter inactive.
C[C@@H]1CN([C@H](C)CO)C(=O)c2cc(C#C[C@@H](C)O)cnc2O[C@H]1CN(C)C(=O)CN1CCOCC1 was read as RAD54 branch inactive and RAD52 anneal inh inactive.
CCCOc1ccccc1-n1sc2c(c1=S)-c1cc(OC)cc3c1N(C(=O)C3=O)C2(C)C was read as RAD54 branch inactive, PREPL inhibitor 52, UBC13 polyUb inactive, beta cell repl inactive, FID counter inactive and PREPL confirm 57.
For Oc1cc(OCc2ccccc2)ccc1-c1[nH]ncc1-c1ccccc1 the results were RAD54 branch inactive, PREPL inhibitor inactive, UBC13 polyUb inactive, beta cell repl inactive, FID counter inactive and RAD52 anneal inh inactive.
`COCC(=O)N1[C@@H](C#N)[C@@H](c2ccc(C3=CCCCC3)cc2)[C@@H]1CO` gave RAD54 branch inactive and RAD52 anneal inh inactive.
Screening Cc1[nH]c(C)c(S(=O)(=O)NCCc2ccc(S(N)(=O)=O)cc2)c1C(=O)N1CCCC1 returned RAD54 branch inactive, PREPL inhibitor 54, UBC13 polyUb inactive, beta cell repl inactive, FID counter inactive, RAD52 anneal inh inactive and PREPL confirm inactive.
COC(=O)c1ccccc1OCCOCCOc1cccc2ccc(C)nc12 was read as RAD54 branch inactive, PREPL inhibitor 49, UBC13 polyUb inactive, beta cell repl inactive, FID counter inactive, RAD52 anneal inh inactive and PREPL confirm inactive.
O=C(NCCN1CCOCC1)c1c(O)nc2ccccn2c1=O was read as RAD54 branch inactive, PREPL inhibitor inactive, UBC13 polyUb inactive, beta cell repl inactive, FID counter inactive and RAD52 anneal inh inactive.
Screening CC(=O)N1CCN(c2ccc(NCc3ccc4c(c3)OCO4)cc2)CC1 returned RAD54 branch inactive, PREPL inhibitor 72, UBC13 polyUb inactive, beta cell repl inactive, FID counter inactive and PREPL confirm inactive.
For CCN1/C(=C/C=C/c2oc3ccc(-c4ccccc4)cc3[n+]2CC)Oc2ccc(-c3ccccc3)cc21 the results were RAD54 branch inactive, PREPL inhibitor 67, UBC13 polyUb inactive, beta cell repl inactive, FID counter inactive, RAD52 anneal inh inactive and PREPL confirm inactive.
Screening O=C1Nc2ccccc2S/C1=C/Nc1cccc(Cl)c1 returned RAD54 branch inactive, PREPL inhibitor 45, UBC13 polyUb inactive, beta cell repl inactive, FID counter inactive and PREPL confirm inactive.
Screening CCNC(=O)Nc1ccc2c(c1)C(=O)N(C)[C@H]1CC[C@H](CC(=O)Nc3ccccc3OC)O[C@@H]1CO2 returned RAD52 anneal inh inactive.
